Compound activity: PubChem, National Center for Advancing Translational Sciences (NCATS)
A selection: hits, their analogues and other compounds. The true share with any hit is near 1.2%.
TRb-SRC2 inh = qHTS for Inhibitors of the Interaction of Thyroid Hormone Receptor and Steroid Receptor Coregulator 2. TRbeta-SRC2 peptide binding, fluorescence polarization; receptor liganded with 1 µM T3. Potency, µM (top dose mostly 106 µM), for the others: top-dose activity change, negative = inhibition, usual class: inhibitors. 280,000 tested, 0.065% active;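 further: plate controls were bound peptide for no effect and peptide without receptor for full effect; nearly all actives have a fitted effect of over 50% in size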
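Decrease in fluorescence polarization of 20 nM Texas Red SRC2 coactivator peptide flagged inhibition of its binding to 0.6 uM TRb LBD; 1 uM T3 included, incubation 5 hr, ex 555/em 632 nm.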
GoLoco inh red = qHTS Assay for Inhibitors of RGS12 GoLoco Motif Activity (Red Fluorophore); Potency, µM (top dose mostly 61.6 µM), without a hit: top-dose activity, negative = inhibition, hits mostly inhibitors; Guanine nucleotide-binding protein G(i) subunit alpha-1 (Homo sapiens), P63096; AID 880, 2007; Gai1:RGS12 GoLoco peptide FP, rhodamine, 10 min; 230,000 tested, 0.44% active; active means well fitted inhibition curve with a large enough effect, not every such curve was filed as active; inactive means no such curve, though single readings can be large or run the other way; further: on the % scale 0 is the no-effect control and ±100 the full control effect; nearly all actives have a fitted effect of over 30% in size
GCN5L2 inh = qHTS Assay for Inhibitors of GCN5L2; Histone acetyltransferase KAT2A (Homo sapiens), Q92830; GCN5L2 HAT assay, ThioGlo1 CoA-SH fluorescence; Potency, µM (doses to about 58.9 µM), for inactives: at the highest dose activity change, negative = inhibition, actives largely listed as inhibitors; 390,000 tested, 0.21% active; AID 504327, 2011; further: on the % scale 0 is the no-effect control and ±100 the full control effect
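GCN5L2 (20 nM) in 50mM HEPES pH 7.5, 0.1mM EDTA, 0.01% Tween-20 preincubated 15 min with compounds at room temperature. Reaction started with H3(1-25) 75uM, acetyl-CoA 70uM, ThioGlo1 50uM; CoA-thiol fluorescence (Ex340/Em540) read at 0 and 20 min.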
VDR inhibitor = Inhibitors of the vitamin D receptor (VDR): qHTS; Potency, µM, for inactives: max response, negative = inhibition, hits mostly inhibitors; VDR-SRC2-3 peptide fluorescence polarization, 2 h; Vitamin D3 receptor (Homo sapiens), P11473; 400,000 tested, 0.93% active; further: on the % scale 0 is the no-effect control and ±100 the full control effect
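Measured by FP: displacement of SRC2-3 coactivator peptide from VDR by library compounds, following a two-hour ambient incubation.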
TR SRC2 fluor cs = Total Fluorescence Counterscreen for Inhibitors of the Interaction of Thyroid Hormone Receptor and Steroid Receptor Coregulator 2; TRb/SRC2 Texas Red total fluorescence interference; Potency, µM (doses to about 106 µM), for inactives: top-dose fluorescence change, negative = quenching; 280,000 tested, 0.29% active; AID 1479, 2009; active means well fitted curve in either direction with a large enough effect; inconclusive means small, poorly fitted or top-dose-only effect; further: on the % scale 0 is the no-effect control and ±100 the full control effect
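Human TRβ ligand-binding domain (0.6 uM) and Texas Red SRC2 peptide (20 nM) in Tris buffer with 1 uM T3 and 5% DMSO were incubated with pinned compound for 5 hr at ambient temperature. Total fluorescence was computed as S + 2P (555/632 nm).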
VDR confirm = qHTS for Inhibitors of the vitamin D receptor (VDR): Hit Validation in Primary Screen | Potency, µM, actives largely listed as inhibitors | shares compounds with VDR inhibitor | VDR-coactivator inhibition assay, qHTS confirmation | 840 tested, 89% active
VDR FP fluor = qHTS for Inhibitors of the vitamin D receptor (VDR): Hit Validation using a Fluorescein Assay. shares compounds with VDR inhibitor. VDR-coactivator binding, fluorescein fluorescence polarization. Potency, µM (titrated, usually from 57.1 µM), for the others: at the highest dose activity change, negative = inhibition, usual class: inhibitors. 840 tested, 48% active
VDR bla reporter = qHTS for Inhibitors of the vitamin D receptor (VDR): Hit Validation using a Beta-Lactamase Assay; shares compounds with VDR inhibitor; VDR beta-lactamase reporter cells, FRET ratio; cells co-treated with VDR agonist LG190178; Potency, µM (doses to about 46.1 µM), for inactives: top-dose activity change, negative = inhibition, usual class: inhibitors; 840 tested, 23% active; further: on the % scale 0 is the no-effect control and ±100 the full control effect
VDR cytotox = qHTS for Inhibitors of the vitamin D receptor (VDR): Hit Validation using a Cytotoxicity Assay | Potency, µM (doses to about 48.3 µM), for inactives: at the top dose activity change, negative = cytotoxicity, actives largely listed as cytotoxic | cytotoxicity counter-screen, cell viability, qHTS | shares compounds with VDR inhibitor | 840 tested, 18% active;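 further: plate controls were DMSO for no effect and high-concentration cycloheximide for full effect; nearly all actives have a fitted effect of over 75% in size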
* marks the source's active call; other numbers are inactive results; [ ] = dose if it differs, or a comment. Unless noted, the call rests on the fitted dose curve; in most records, active means well fitted curve in the direction sought with a large enough effect; inconclusive means small, poorly fitted or top-dose-only effect, or another doubt; inactive means no such curve, though single readings can be large; an effect the other way counts as inactive or inconclusive. Potency means the concentration at half of the fitted maximal effect.

C=C[Si](OCCOC)(OCCOC)OCCOC was read as TRb-SRC2 inh -3%[201 µM] and TR SRC2 fluor cs -2%[201 µM].
Screening CCOC(=O)COc1ccc(/C=C/[N+](=O)[O-])c(OCC(=O)OCC)c1 returned TRb-SRC2 inh -4%, GoLoco inh red -10%, GCN5L2 inh 22%, VDR inhibitor 13µM*, TR SRC2 fluor cs 0%, VDR confirm 6.7*, VDR FP fluor inconclusive, VDR bla reporter inconclusive and VDR cytotox 13µM*.
For COc1cc(/C=N/NC(=O)COc2ccccc2[N+](=O)[O-])ccc1OC(=O)c1ccco1 the results were TRb-SRC2 inh -4%, GoLoco inh red 2%, GCN5L2 inh -6%, VDR inhibitor inconclusive and TR SRC2 fluor cs -4%.
`O=C1C(C2=C(O)c3ccccc3C2=O)=Nc2ccccc21` gave GoLoco inh red -26%, GCN5L2 inh -3%, VDR inhibitor 13µM*, VDR confirm 0.75*, VDR FP fluor inconclusive, VDR bla reporter -26% and VDR cytotox inconclusive.
Screening Cc1ccc(C(=O)c2coc3c2C(=O)C(=O)c2ccccc2-3)cc1 returned TRb-SRC2 inh 2%, GoLoco inh red -3%, GCN5L2 inh -7%[0.501 µM], VDR inhibitor 7.1µM*, TR SRC2 fluor cs 2%, VDR confirm 4.7*, VDR FP fluor inconclusive, VDR bla reporter -22% and VDR cytotox inconclusive.
Screening O=C(Nc1cc(S(=O)(=O)N2CCOCC2)ccc1N1CCCCC1)c1ccccc1Br returned GCN5L2 inh -16%, VDR inhibitor 89µM*, VDR confirm 17*, VDR FP fluor inconclusive, VDR bla reporter 17% and VDR cytotox 19%.
Screening Cc1cc(C(C2C(=O)CC(C)(C)CC2=O)C2C(=O)CC(C)(C)CC2=O)cc(C)c1OC(F)F returned GCN5L2 inh -4%, VDR inhibitor 10µM*, VDR confirm 24*, VDR FP fluor inconclusive, VDR bla reporter 30% and VDR cytotox 22%.
`C#C[C@]1(O)CC[C@H]2[C@@H]3CCC4=CCCC[C@@H]4[C@H]3C(=C)C[C@@]21CC` gave GCN5L2 inh -21% and VDR inhibitor 1%.
For Cc1cccc2cc3c(nc12)SC(=NCC1CCCO1)N(Cc1ccco1)C3 (configuration not stated) the results were TRb-SRC2 inh 0%, GCN5L2 inh -22%, VDR inhibitor inconclusive, TR SRC2 fluor cs -4%, VDR confirm 14*, VDR FP fluor 6.3µM*, VDR bla reporter 21µM* and VDR cytotox inconclusive.
